For assay [1], the target named is Cytochrome P450 3A4 (Homo sapiens) (UniProt P08684). As to the kind of experiment: qHTS Assay for Inhibitors and Substrates of Cytochrome P450 3A4 (AID 884). Further: potency means the concentration at half of the fitted maximal effect; nearly all actives have a fitted effect of over 50% in size. The gist of the method: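 20 nM human CYP3A4 with 25 uM Luciferin-PPXE (at KM) in 200 mM KPO4, preincubated 10 min with compound; NADPH regeneration started a 60 min RT reaction. Luciferin detected by luminescence, normalized to 57 uM ketoconazole as full inhibition.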
Cytochrome P450 3A4 (Homo sapiens), sequence (P08684 whole entry, looked up): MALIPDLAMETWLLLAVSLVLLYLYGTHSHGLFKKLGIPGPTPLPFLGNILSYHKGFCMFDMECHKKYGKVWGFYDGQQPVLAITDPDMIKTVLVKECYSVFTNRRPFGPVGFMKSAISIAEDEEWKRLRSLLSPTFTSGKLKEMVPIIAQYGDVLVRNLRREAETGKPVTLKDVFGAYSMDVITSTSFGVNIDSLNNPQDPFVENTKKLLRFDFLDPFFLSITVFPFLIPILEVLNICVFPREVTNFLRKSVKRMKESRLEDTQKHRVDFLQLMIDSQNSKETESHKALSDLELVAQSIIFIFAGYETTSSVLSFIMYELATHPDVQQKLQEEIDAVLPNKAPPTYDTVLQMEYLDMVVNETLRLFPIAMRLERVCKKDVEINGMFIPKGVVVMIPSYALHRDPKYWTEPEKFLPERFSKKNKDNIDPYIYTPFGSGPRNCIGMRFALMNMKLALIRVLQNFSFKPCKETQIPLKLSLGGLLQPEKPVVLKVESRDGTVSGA
In general terms: Quantitative high-throughput screening tests each substance at several concentrations.

Assay [2] has the same target. Description: qHTS Assay for Activators of Cytochrome P450 3A4 (AID 885). Further: nearly all actives have a fitted effect of over 65% in size. Summed up: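 20nM CYP3A4 + 25uM Luciferin-PPXE (=KM), 200mM KPO4; cpd 10 min RT; NADPH regen, 60 min RT; stop w/ detection buffer, 20 min; luminescence. Normalized to 57 uM ketoconazole.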

Molecules are shown by their SMILES. Several values for one entry are separate records, joined by “and”; a condition that tells them apart may be missing. Identical values can stand only once. Values without a mark were called inactive. Results filed as inconclusive are left out. Activity calls are given as the source filed them. The call rests on the fitted dose curve; in most records, active means well fitted curve in the direction sought with a large enough effect; inconclusive means small, poorly fitted or top-dose-only effect, or another doubt; inactive means no such curve, though single readings can be large; an effect the other way counts as inactive or inconclusive.

For the molecule `CC(C)(C)N1C(=O)[C@H]2[C@H]3[C@H](O)[C@H](O)C/C(=N/OC[C@@H](O)COCc4ccco4)[C@@H]3CC[C@@H]2C1=O`, the Potency in assay [1] is 5.01 µM (active). In addition, the activity change, positive = activation in assay [2] is -87.2% [at 11.4 µM].

For the molecule `FC(F)(F)c1ccc(C2[C@H]3CN(Cc4cccnc4)[C@H](c4ccccc4)C34CC2(c2ccccc2)C4)cc1` (stereo partly specified), the Potency in assay [1] was 3.16 µM (active). Also, the Potency entry in assay [2] is “inactive”.

For `O=C1C[C@@H](O)[C@@H](O)[C@H]2[C@@H]3C(=O)N(Cc4ccc5c(c4)OCO5)C(=O)[C@@H]3CC[C@H]12`, the Potency in assay [1] was 3.98 µM (active). Moreover, the activity change, positive = activation in assay [2] was -78.5% [at 11.4 µM] and -81.2% [at 11.4 µM].

For `C/C(CCN1CCCCc2nc(C)c(C)cc21)=N\O[C@@H](C)c1cn([C@H](CO)Cc2ccccc2)nn1`, in assay [1], the Potency is 3.98 µM (active) and 5.01 µM (active). Besides, the activity change, positive = activation in assay [2] is -72.3% [at 11.4 µM] and -80.4% [at 11.4 µM].

As to `CCC1=C(OC(=O)N(CC)CC)N2C(=O)OC(=NCc3ccccc3)[C@]2(C)[C@H]2C1=CC[C@H]1C(=O)N(c3ccccc3)C(=O)[C@H]12`, the Potency in assay [1] was 2.51 µM (active). In assay [2], the Potency entry was “inactive”.

`C[C@H]1C2=C3C(C[C@H]4C(=O)N(c5ccccc5)C(=O)[C@H]4[C@H]3[C@@]3(Cc4ccccc4)C(=NCCc4c[nH]c5ccccc45)OC(=O)N3C2=O)[C@H]2C(=O)N(c3ccccc3)C(=O)[C@H]21` (stereo partly specified): the Potency in assay [1] is 2.51 µM (active). The Potency result in assay [2] was “inactive”.

On to `Cn1c(=O)c(C(=O)COC(=O)c2cc(C(F)(F)F)nc3c(C(F)(F)F)cccc23)c(N)n(CC2CC2)c1=O`, for which, in assay [1], the Potency was 3.98 µM (active). In assay [2], the Potency result is “inactive”.

Take `CCC1=C2CC[C@H]3C(=O)N(c4ccccc4)C(=O)[C@H]3[C@H]2[C@@]2(Cc3ccccc3)C(=NCCc3c[nH]c4ccccc34)OC(=O)N2C1=O`: in assay [1], the Potency was 1.26 µM (active). Also, the Potency result in assay [2] was “inactive”.

With `CN1C[C@@H]2C(c3ccc(Cl)nc3)C3(c4cccnc4)CC2(C3)[C@H]1c1ccccc1` (stereo partly specified), the Potency in assay [1] was 7.94 µM (active). Moreover, the Potency entry in assay [2] was “inactive”.

With `CCC1=C(OC(=O)N(CC)CC)N2C(=O)OC(=NCCOC)[C@]2(Cc2ccccc2)[C@H]2C1=CC[C@H]1C(=O)N(CC(=O)OC)C(=O)[C@H]12`, in assay [1], the Potency was 6.31 µM (active). Also, the Potency result in assay [2] was “inactive”.

On to `Clc1ccc(C2[C@H]3CN(Cc4cccnc4)[C@H](c4ccccc4)C34CC2(c2cccnc2)C4)cn1` (stereo partly specified), for which, in assay [1], the Potency was 2.51 µM (active). For the same molecule, the Potency result in assay [2] is “inactive”.

For `COC(=O)c1cccc(C23CC4(C2)[C@H](CN(Cc2cccnc2)[C@@H]4c2ccccc2)C3c2ccccc2)c1` (stereo partly specified), the Potency in assay [1] is 1.58 µM (active). Besides, the Potency result in assay [2] was “inactive”.

Consider `O=C(O)c1sccc1S(=O)(=O)Nc1ccccc1N1CCCCC1`, for which the Potency in assay [1] is 15.8 µM (active). Besides, in assay [2], the Potency entry was “inactive”.

With `CCC1=C2CC[C@H]3C(=O)N(CC)C(=O)[C@H]3[C@H]2[C@@]2(Cc3ccccc3)C(=NCc3ccccc3)OC(=O)N2C1=O`, the Potency in assay [1] is 3.16 µM (active). The Potency result in assay [2] is “inactive”.

`C/C(CCN1CCCCc2nc(C)c(C)cc21)=N\O[C@@H](C)CN1CCCc2nc(C)c(C)cc21`: in assay [1], the Potency was 3.16 µM (active). For the same molecule, the activity change, positive = activation in assay [2] is -61.2% [at 11.4 µM].

`CC(Cc1ccccc1)C(=O)NCCc1c[nH]c2ccccc12` (stereo unspecified): the Potency in assay [1] is 2.51 µM (active). The Potency result in assay [2] is “inactive”.

For `CCC1=C(OC(=O)N(CC)CC)N2C(=O)OC(=NCC(=O)OC)[C@]2(C)[C@H]2C1=CC[C@H]1C(=O)N(CC(=O)OC)C(=O)[C@H]12`, the Potency in assay [1] was 10 µM (active). Further, the Potency result in assay [2] was “inactive”.

With `CC(C)=CCC/C(C)=C/CO/N=C1/C[C@@H](O)[C@@H](O)[C@@H]2[C@@H]3C(=O)N(Cc4ccc5c(c4)OCO5)C(=O)[C@H]3CC[C@H]12`, the Potency in assay [1] was 1.58 µM (active). In addition, the activity change, positive = activation in assay [2] was -115% [at 11.4 µM].

Take `CCC1=C(OC(=O)N(CC)CC)N2C(=O)OC(=NCCOC)[C@]2(Cc2ccccc2)[C@H]2C1=CC[C@H]1C(=O)N(C)C(=O)[C@H]12`: the Potency in assay [1] is 7.94 µM (active). In addition, the Potency entry in assay [2] was “inactive”.

Take `COC(=O)[C@@H]1C[C@H]2CC[C@H](O)C[C@H]2N1Cc1c(F)cccc1Cl`: the Potency in assay [1] is 15.8 µM (active). Besides, the Potency result in assay [2] was “inactive”.

`C/C(CCN1CCc2nc(-c3ccccc3)c(-c3ccccc3)cc2C1)=N\OC[C@@H](O)COCc1ccco1`: in assay [1], the Potency is 3.16 µM (active). Besides, in assay [2], the activity change, positive = activation is -86.5% [at 11.4 µM].

As for `COC(=O)NC(c1ccco1)C(C(C)=O)C(=O)OC` (stereo unspecified), the Potency in assay [1] is 3.16 µM (active). The activity change, positive = activation in assay [2] is -66.9% [at 11.4 µM].

Regarding `COC(=O)[C@@H]1C[C@@H]2CC[C@@H](O)C[C@@H]2N1Cc1ccccc1OS(=O)(=O)c1ccc(C)cc1`, the Potency in assay [1] is 2.51 µM (active). Moreover, the Potency result in assay [2] was “inactive”.
